This note sets out measurements from PubChem BioAssay (NCATS).

Inconclusive results are not listed. Where a call stands in place of a potency, no number is given. The source made the active and inactive calls. Calls follow the shape of the dose curve; as a rule, active = well fitted cell-killing curve with a large enough effect; inconclusive = small, poorly fitted or top-dose-only effect; inactive = flat fitted curve, though single readings scatter.
Potency is read from the fitted curve at half-maximal effect.

A short description of the assay: Cell Viability - LYMP2-024 (AID 988). Also: nearly all actives have a fitted effect of over 60% in size. Conditions: LYMP2-024 lymphoblastoid cell viability; series mostly up to 92.2 µM. From the text:
NIH Chemical Genomics Center [NCGC]
NIH Molecular Libraries Screening Centers Network [MLSCN]
National Institutes of Environmental Health Sciences [NIEHS]
National Toxicology Program [NTP]
We have developed a 1536-well cell-based assay for quantitative high throughput screening (qHTS) against a number of cell lines to determine in vitro cytotoxicity of small molecules. This particular assay uses a human lymphoblastoid cell line (LYMP2-024) purchased from Coriell Institute for Medical Research.
NCGC Assay Protocol Summary:
The CellTiter-Glo luminescent cell viability assay (Promega) is a homogeneous method to measure the number of viable cells in culture. The end point readout of this assay is based on quantitation of intracellular ATP, an indicator of metabolic activity, using the luciferase reaction. Luciferase catalyzes the oxidation of beetle Luciferin to oxyluciferin and light in the presence of ATP. The luminescent signal is proportional to amount of ATP present.
Using the CellTiter-Glo luminescent cell viability assay, the amount of cellular ATP was measured in the lymphoblastoid cell line with complete culture medium following compound treatment for 24 hours. The assay was performed in opaque white Kalypsys 1536-well plates. In the screen, tetraoctylammonium bromide was used as positive control. Library compounds were measured for their ability to cause acute toxicity in the cell line, as reflected by a decrease in intracellular ATP levels, in a concentration-dependent manner. […] AC50 values were determined from concentration-response data modeled with the standard Hill equation.
qHTS protocol for CellTiter Glo lymphoblastoid cellular assay
[Step] [Parameter] [Value] [Description]
1. Reagent; 5 uL; 2500 lymphoblastoid cells/well
2. Time; 5 hr; 37 C incubation
4. Controls; 23 nL; Tetraoctylammonium bromide 6.4pM to 92 uM
5. Time; 24 hr; 37 C incubation
6. Reagent; 5 uL; CellTiter Glo reagent
7. Time; 30 min; Room Temperature
8. Detection; Luminescence; Viewlux plate reader
Keywords: cell viability, cytotoxicity, lymphoblastoid cell line, luminescence, NTPHTS, NTPHTS_NCGC, NIEHS, DSSTox, MLSMR, MLSCN, NIH Roadmap, qHTS, NCGC
Take `CC(=O)Oc1ccccc1C(=O)Nc1ncc([N+](=O)[O-])s1`: the Potency is 39.8 µM (active). With `Oc1cccc2cccnc12`, the Potency is 7.94 µM (active). In the case of `CCOP(=S)(OCC)Oc1cc(C)nc(C(C)C)n1` it was “inactive”; in that of `c1ccc2c(c1)Nc1ccccc1S2`, “inactive”. In the case of `CNCC(O)c1ccc(O)cc1` (stereo unspecified) it was “inactive”. With `CCCC(C)(COC(N)=O)COC(=O)NC(C)C` (stereo unspecified) the entry was “inactive”; with `N[C@@H](Cc1ccc(N(CCCl)CCCl)cc1)C(=O)O`, 20 µM (active); with `NCC(O)c1ccc(O)cc1` (stereo unspecified), “inactive”.

For the compound `Oc1ccccc1-c1ccccc1`, the Potency result is “inactive”. In the case of `Oc1ccc(Cl)cc1Cc1ccccc1` it was “inactive”; in that of `OCCOc1ccccc1`, “inactive”.
